From PubChem BioAssay AID651593 (National Center for Advancing Translational Sciences (NCATS), 2012) come the findings set out here.

The structures appear in SMILES notation. In all, about 1,100 compounds went through this assay and about 860 (78%) were called active. Inconclusive results (about 19%) are left out. The set was probably picked from earlier hits. This is one part of the list. Values without a mark were called inactive. The call rests on the fitted dose curve; in most records, active means well fitted activation curve with a large enough effect; inconclusive means small, poorly fitted or top-dose-only effect; inactive means flat fitted curve, though single readings scatter.
Potency means the concentration at half of the fitted maximal effect.

This test is described as follows: qHTS of Nrf2 Activators: Hit Validation in Primary Assay. Further: nearly all actives have a fitted effect of over 70% in size. On activation: 0% is about no effect. To be noted: Nrf2/ARE reporter cell assay; Potency: activation; series mostly up to 46.1 µM; activation: at the top concentration. From the text:
Many diseases have some form of oxidative stress injury and ties to inflammation, causing a host of problems for the patient. The antioxidant response element (ARE) plays an important role in alleviating the harmful effects of oxidative stress. The antioxidant response element (ARE) is a transcriptional regulatory element involved in the activation of genes coding for a number of antioxidant proteins and detoxifying enzymes. These enzymes work in concert to protect tissues from oxidative insults and chemical toxicities in human hepatocytes and immune cells. The protective effects of ARE activation are primarily triggered through Nrf2 (NF-E2-related factor) binding to and activating AREs. It is known that Nrf2 controls the production of over 250 antioxidant and detoxification proteins (Hu et al., 2006), thereby protecting tissues by increasing cellular antioxidant content and suppressing inflammatory signaling pathways. The transcription factor Nrf2 is a central link between oxidative chemicals, such as phenolic antioxidants and electrophilic compounds, and the activation of ARE. Nrf2 levels are constitutively low as a consequence of its interaction with Keap1, which targets its degradation (Zipper and Mulcahy, 2002). Electrophiles react with key cysteine residues in Keap1, releasing Nrf2 and allowing its translocation to the nucleus. Once within the nucleus, Nrf2 complexes with coactivators such as p300, and binds to the AREs to induce gene transcription of cytoprotective enzymes, resulting in the prevention of toxicity. Activation of Nrf2 protects tissues by increasing cellular antioxidant content and suppressing inflammatory signaling pathways. Identifying novel and potent Nrf2 activators by using the AREc32 cell line to detect ARE activation by small molecules will lead to the identification and development of probes to study protective pathways in multiple tissues. These specific probes are essential to study the ARE pathway, and eventually to determine whether this pathway does activate genes that could protect against a host of diseases, including cardiovascular diseases, obesity, diabetes, Alzheimer's, and Parkinson's disease.
This project's aim is to identify novel and potent Nrf2 activators by using the AREc32 cell line to detect ARE activation by small molecules, which will lead to the identification and development of probes to study the ARE pathway.
NIH Chemical Genomics Center [NCGC]
NIH Molecular Libraries Probe Centers Network [MLPCN]
Assay Submitter (PI): Curtis Klaassen, University of Kansas Medical Center
Quantification of ARE activation after compound treatment was measured by the Steady-Glo Luciferase (R) assay system (Promega) in AREc32_fluc stable cells. The Steady-Glo reagent acts by cell lysis and generation of a luminescent signal proportional to ARE activation, through the luciferase reporter in the AREc32 stable cell line. AREc32_fluc cells were harvested from T225 flask and resuspended in phenol red free OPTI-MEM medium with 5% FBS. Then 5 microL of 200,000 cells/mL resuspended cells were dispensed into each well of white, solid bottom, 1536-well tissue culture-treated plates using a Multidrop Combi dispenser. After overnight culture at 37 degrees C with 5% CO2, a total of 23 nL of compounds at 5 selected concentrations from the MLSMR/Sytravon or positive control (40 uM stock of CDDO-IM and 2 mM of tBHQ) in DMSO was transferred to each well of the assay plate using a pintool (Kalypsys, San Diego, CA), and the plates were further incubated at 37 degrees C with 5% CO2 for 24 hours. After that, 2 microL of Steady Glo luminescent substrate mix (Promega) was added to each well. The plate was incubated at room temperature for 30 minutes. The plates were measured on a ViewLux plate reader (PerkinElmer) with clear filter.
(qHTS replaces the single test concentration by a dilution series.)
`Cc1ccc(-c2nc(NCc3ccco3)c3ccccc3n2)cc1`: the Potency was 6.51 µM (active).

Turning to `Cc1ccc(-c2nc3sc(C#N)c(N)n3c(=O)c2C#N)cc1`, the Potency is 8.2 µM (active).

With `CCOc1ccsc1C(=O)NNC(=O)c1ccco1`, the Potency is 5.8 µM (active).

`CC(=O)Nc1cc(-c2ccsc2)cn2c(-c3ccc(F)cc3)cnc12`: the Potency was 5.17 µM (active).

Regarding `Cc1ccc2ccc(C3C(=O)c4ccccc4C3=O)nc2c1`, the Potency is 1.64 µM (active).

In the case of `COC(=O)C(=C/C=C/c1ccco1)C(=O)OC`, the Potency is 9.2 µM (active).

As for `Cc1nc(NC(=O)/C=C/c2ccccc2)n[nH]1`, the Potency was 3.66 µM (active).

Turning to `Nc1ccccc1N1C(=O)c2cccc3cccc(c23)C1=O`, the Potency was 16.4 µM (active).

Take `CCn1nc(C)c(Br)c1-c1nc(-c2cccc(C)c2)no1`: the Potency is 8.2 µM (active).

Take `COc1ccc(OC)c2sc(NC(=O)CCS(=O)(=O)c3ccccc3)nc12`: the Potency was 3.26 µM (active).

As for `O=C1NC(=Nc2ccccc2)S/C1=C\C=C\c1ccco1`, the Potency is 2.31 µM (active).

Consider `Nc1c(C(=O)c2cccs2)oc2ccccc12`, for which the Potency is 6.51 µM (active).

For `COc1cc2c(c(Br)c1N)-c1cc(Br)c(N)cc1C2=O`, the Potency is 4.11 µM (active).

Consider `O=c1[nH]c(O)c(/C=C2\C=Nc3ccccc32)[nH]1`, for which the Potency was 14.6 µM (active).

Regarding `CCOc1ccccc1NS(=O)(=O)c1c(C(=O)OC)sc2cccc(F)c12`, the Potency is 14.6 µM (active).

Regarding `N#Cc1cnc2cc(-c3ccccc3)nn2c1N`, the Potency is 6.51 µM (active).

`FC(F)(F)c1cc(-c2ccco2)nc(-n2nnc3ccccc32)n1`: the Potency is 2.59 µM (active).

Regarding `COC(=O)c1sc(NC(=O)c2ccco2)nc1C`, the Potency is 10.3 µM (active).

Take `O=C(Nc1nc(-c2ccncc2)cs1)c1ccco1`: the Potency was 4.11 µM (active).

On to `C/C(=N\Nc1ccccn1)c1cccs1`, for which the Potency was 14.6 µM (active).

`Cc1ccc(S(=O)(=O)c2nc(S(C)(=O)=O)sc2N2CCC(C)CC2)cc1`: the Potency was 20.6 µM (active).

As for `COC(=O)c1sccc1NC(=O)c1cc(C)on1`, the Potency is 16.4 µM (active).

On to `O=C(N/N=C\C=C\c1ccco1)c1cc(-c2ccc3ccccc3c2)n[nH]1`, for which the Potency is 8.2 µM (active).

Regarding `C/C(=N\NC(=O)COc1ccccc1[N+](=O)[O-])c1cccs1`, the Potency is 6.51 µM (active).

Take `Cc1cc(Br)cn2c(Cc3ccccc3)c(-c3ccco3)nc12`: the Potency is 16.4 µM (active).

Turning to `O=C(Nc1ncnc2sc3c(c12)CCCCC3)c1ccco1`, the Potency was 0.58 µM (active).

Turning to `Cc1cc(-c2sccc2Br)nc(-n2cccc2)n1`, the Potency is 3.66 µM (active).

As for `Cc1cc(-c2cccs2)nc(-n2cccc2)n1`, the Potency was 5.17 µM (active).

For the compound `O=C1C2C(C(=O)N1/N=C/c1ccc([N+](=O)[O-])o1)C1C=CC2C12CC2` (stereo not given), the Potency is 18.4 µM (active).

With `Brc1ccccc1C1N=C(c2ccccc2)NO1` (stereo not given), the Potency is 5.8 µM (active).

For the compound `COCCNc1ccc(-c2nc(-c3ccco3)no2)cc1[N+](=O)[O-]`, the Potency is 1.46 µM (active).

For `Cn1c(CC2C(=O)Nc3ccc(Br)cc32)nc2ccccc2c1=O` (stereo not given), the “activation” value is 26%.

For `CCCC(=O)Nc1sc(C)c(C)c1C#N`, the Potency is 14.6 µM (active).

On to `O=C(Nc1ncnc2sc3c(c12)CCC3)c1ccco1`, for which the Potency is 0.291 µM (active).

On to `CC(C)C(=O)Nc1nnc(-c2ccco2)s1`, for which the Potency is 5.8 µM (active).

Turning to `COc1cc(C=C(c2nc3ccccc3s2)c2nc3ccccc3s2)ccc1O`, the Potency is 7.31 µM (active).

`CCOc1ncccc1C(=O)NNC(=O)c1ccc(NS(=O)(=O)c2cccs2)cc1`: the Potency is 2.59 µM (active).

As to `Cc1cc(O)cc2c1C(=O)/C(=C/c1ccco1)O2`, the Potency was 1.84 µM (active).

In the case of `COC(=O)c1sccc1NC(=O)c1cccc(OC)c1`, the Potency was 7.31 µM (active).

Turning to `CSC1=NC(C)(C)C=C(/C=C/c2ccc(Cl)cc2)N1`, the Potency was 9.2 µM (active).

Take `N#C/C(=C\c1c(Oc2ccc(Cl)cc2)nc2ccccn2c1=O)C(=O)NC1CCS(=O)(=O)C1` (stereo not given): the Potency is 2.06 µM (active).

For the compound `CN(N=Cc1ccccc1O)c1ccc2ccccc2n1`, the Potency was 2.91 µM (active).

On to `Cc1ccc(S(=O)(=O)c2nc(S(C)(=O)=O)sc2N2CCC3(CC2)OCCO3)cc1`, for which the Potency was 10.3 µM (active).

As to `COC(=O)c1ccc2nc(-c3cccc(Br)c3)c(CC3CCCCC3)n2c1`, the Potency was 13 µM (active).

For `O=C(NCCc1c[nH]c2ccccc12)c1ccc([N+](=O)[O-])o1`, the Potency was 5.17 µM (active).

With `COC(=O)c1sccc1NC(=O)c1ccc(Br)o1`, the Potency is 9.2 µM (active).

For `Clc1ccc(Br)cc1-c1nc(-c2ccncc2)no1`, the Potency was 4.61 µM (active).

Regarding `Cc1cccc(-c2n[nH]c(=S)n2/N=C/C=C/c2ccco2)c1`, the Potency is 2.06 µM (active).

For the compound `CC(=O)c1ccccc1NC(=O)COC(=O)/C=C/c1ccc(C)o1`, the Potency is 3.66 µM (active).

With `O=C(Nc1nc2ccccc2[nH]1)c1cccc([N+](=O)[O-])c1`, the Potency is 2.06 µM (active).
